The values below come from PubChem BioAssay AID720526 (National Center for Advancing Translational Sciences (NCATS), 2013).

Inconclusive results are not listed. Calls of active or inactive are those of the source. Calls come from the whole dose curve; as a rule, active = well fitted activation curve with a large enough effect; inconclusive = small, poorly fitted or top-dose-only effect; inactive = no such curve, though single readings can be large or run the other way.

This assay can be described thus: qHTS Assay for NPC1 Promoter Activators: Hit Validation Using Renila Luciferase Read-Out for NPC1. Particulars: Huh7 NPC1 promoter-luciferase reporter, luminescence, 24 h; series mostly up to 76.9 µM. An excerpt:
Niemann Pick Type C (NPC) is a rare neurodegenerative lipidosis that is characterized by lipid storage in the endosomal/lysosomal system. Treatment modalities for this devastating disease are currently non-existent due to the severe obstacles associated with accessing the central nervous system with proteins or genes. The majority of mutations causing NPC disease are missense mutations that are distributed throughout the length of the NPC1 protein, with the most prevalent being the I1061T allele. Although NPC1 mutant proteins may be functional, they are typically trapped in the ER due to misfolding. […] We have developed and optimized a cell based renilla luciferase reporter assay in 1536 well format for the identification of up-regulators of the mutant Rab9 promoter. This assay presents data on the validation of hits from the primary screen, which used a firefly luciferase read-out. NIH Chemical Genomics Center [NCGC] NIH Molecular Libraries Probe Production centers Network [MLPCN] MLPCN Grant: MH089375 Assay Submitter (PI): Yiannis A. Ioannou
Huh7 cells stably expressing NPC promoter-luciferase will be seeded at 1,500 cells/well in 5 uL in 1,536-well white opaque plates with 23 nL/well of compound in DMSO solution. The assay plates will be incubated at 37 deg C for 24 hours, after which 3 uL/well BriteLite plus luciferase detection reagent mixture (Perkin Elmer) will be added. Luminescence signal will be measured in a ViewLux plate reader (Perkin Elmer) after a 10 minute incubation at the room temperature.
(In general: In qHTS, concentration-response curves come from the screen itself.)

Regarding `COc1cccc(CCNCc2ccc(SC)cc2)c1`, the result was inactive.

Take `CCC(=NCc1cccnc1)c1c(O)n(-c2ccccc2)c(=O)[nH]c1=O`: the outcome was inactive.

`COc1ccc(C(CC(=O)N2CCC3(CC2)OCCO3)NS(=O)(=O)c2ccc(F)cc2)cc1` (stereo unspecified): the outcome was inactive.

With `Cc1cccn2c(NCC3CCCO3)c(C(C)C)nc12` (stereo unspecified), the outcome was inactive.

On to `CN1CCc2cc3c(c4c2C1Cc1ccccc1-4)OCO3` (stereo unspecified), for which the outcome was inactive.

Take `O=C1c2ccccc2C(=O)N1Cc1nc2ccccc2c(=O)n1-c1cccnc1`: the result was inactive.
